Screening data: PubChem BioAssay, NMMLSC
RGS8-Gao reg: human RGS8-Galphao interaction regulation. multiplexed bead flow cytometry, RGS8-Galphao binding; actives lie on both sides. response (percent of control binding), % at 10 µM. hit rate 0.34% among 220,000; in the data active = response below about 60% or above about 140%; inactive = in between;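 note: Galphao activated as the GDP aluminium fluoride complex binding bead-coupled RGS8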
Target sequence (P09471 whole entry, looked up): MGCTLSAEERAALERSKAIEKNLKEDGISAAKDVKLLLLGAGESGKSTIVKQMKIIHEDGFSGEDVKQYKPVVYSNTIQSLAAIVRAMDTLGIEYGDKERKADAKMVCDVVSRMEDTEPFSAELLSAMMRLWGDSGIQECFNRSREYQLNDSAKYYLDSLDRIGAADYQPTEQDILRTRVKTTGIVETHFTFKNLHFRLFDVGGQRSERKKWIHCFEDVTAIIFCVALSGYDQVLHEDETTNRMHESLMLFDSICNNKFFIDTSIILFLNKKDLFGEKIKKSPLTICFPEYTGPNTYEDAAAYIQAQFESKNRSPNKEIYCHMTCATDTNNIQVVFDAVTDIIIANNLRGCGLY
RGS4-Gao reg: human RGS4-Galphao interaction regulation; P09471; Multiplexed bead flow cytometry, RGS4-Galphao binding; actives lie on both sides; binding response (% of control), % at 10 µM; hit rate 0.33% among 220,000; in the data active = binding response below about 49% or above about 150%; inactive = in between;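 note: fluorescent Galphao activated with aluminum fluoride binding bead-coupled RGS4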
RGS7-Gao reg: regulators of human RGS7-Galphao interaction. P09471. Multiplexed bead flow cytometry, RGS7-Galphao binding; actives lie on both sides. binding response (% of control), % at 10 µM. hit rate 0.35% among 220,000. AID 1439; in the data active = binding response below about 49% or above about 150%; inconclusive = no clear call, values can overlap the other calls; inactive = in between;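 note: fluorescent Galphao held in activated GDP-AlF4 state binding bead-coupled RGS7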
Avidin bead fluor: compound fluoresces at 488/530 nm on avidin beads | AID 1775 | compound fluorescence 488/530 nm, flow cytometry; active compounds read high | hit rate 0.38% among 220,000 | fluorescence (KMESF) at 10 µM; in the data active = fluorescence above about 47
RGS16-Gao: regulators of human RGS16-Galphao interaction; binding response (% of control), % at 10 µM; O15492+P09471; bead-based flow cytometry RGS16-Galphao binding, fluorescence; actives lie on both sides; hit rate 0.38% among 220,000; AID 1441;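 note: Galphao activated by GDP with aluminum fluoride before binding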
GSH fluor: compound fluoresces at 488/530 nm on GSH beads | GSH beads flow cytometry, compound fluorescence 488/530 nm; active compounds read high | hit rate 0.25% among 190,000 | fluorescence (KMESF) at 10 µM; in the data active = fluorescence above about 89;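 note: glutathione beads carrying GST-tagged Bcl family fusion proteins plus one bare bead set; values are compound well signal with DMSO vehicle wells as background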
RGS-Gao: modulates binding between human RGS4 and Galphao. shares compounds with RGS16-Gao. multiplexed bead flow cytometry, RGS–Galpha-o binding. RGS4–Galpha-o binding response, % at 10 µM. hit rate 99% among 1,600;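 note: fluorescently labeled Galpha-o bound to GDP with aluminium fluoride binding biotinylated RGS beads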
Biotin-avidin: interferes with biotinylated probe binding to avidin beads. streptavidin beads, fluorescein-biotin binding, flow cytometry. inhibition, % at 10 µM. 1,700 tested, under 10 active. shares compounds with RGS16-Gao;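 active = inhibition above 50%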;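 note: median green fluorescence of gated singlet beads compared with DMSO control wells; 0% = DMSO wells and 100% = complete loss of bead fluorescence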
RGS8-Gao single: RGS8-Galphao interaction regulation, single point confirmation. hit rate 3% among 1,700. shares compounds with RGS16-Gao. bead-based flow cytometry RGS8-Galphao binding, fluorescence; actives lie on both sides. AID 1836. binding response (% of control), % at 10 µM; in the data active = binding response below about 72% or above about 130%; inactive = in between;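 note: Galphao activated as GDP AlF4 complex before binding bead RGS8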
RGS7-Gao single: confirmation of regulators of human RGS7-Galphao interaction | shares compounds with RGS16-Gao | bead-based flow cytometry RGS7-Galphao binding; actives lie on both sides | response (percent of control binding), % at 10 µM | hit rate 7.8% among 1,700; in the data active = response below about 75% or above about 130%; inactive = in between;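 note: fluorescent Galphao activated with GDP and aluminum fluoride binding bead-coupled RGS7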
RGS16-Gao conf: confirmation of regulators of human RGS16-Galphao interaction; shares compounds with RGS16-Gao; bead-based flow cytometry, RGS16-Galphao binding; actives lie on both sides; response (% of control binding), % at 10 µM; hit rate 4% among 1,700; AID 1838; in the data active = response below about 74% or above about 130%; inactive = in between;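 note: Galphao activated as the GDP aluminium fluoride complex binding bead-coupled RGS16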
RGS4-Gao single: RGS4-Galphao interaction regulation, single point confirmation; shares compounds with RGS16-Gao; binding response (% of control), % at 10 µM; RGS4-Galphao binding, multiplexed bead flow cytometry; actives lie on both sides; hit rate 4% among 1,700; in the data active = binding response below about 74% or above about 130%; inactive = in between
RGS19-Gao single: confirmation of regulators of human RGS19-Galphao interaction; hit rate 5% among 1,700; bead-based flow cytometry RGS19-Galphao binding; actives lie on both sides; AID 1841; shares compounds with RGS16-Gao; response (percent of control binding), % at 10 µM; in the data active = response below about 50% or above about 160%; inactive = in between;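 note: 100% = no compound control and 0% = blank background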
Target sequence (P09471 whole entry, looked up): as above
Target sequence (P49795 whole entry, looked up): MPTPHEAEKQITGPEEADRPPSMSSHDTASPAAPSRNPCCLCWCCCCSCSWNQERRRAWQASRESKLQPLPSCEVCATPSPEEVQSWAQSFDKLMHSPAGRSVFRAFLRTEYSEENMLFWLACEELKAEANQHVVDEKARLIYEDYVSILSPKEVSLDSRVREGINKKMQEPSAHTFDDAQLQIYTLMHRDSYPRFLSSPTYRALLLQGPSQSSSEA
An asterisk follows results filed as active; i = inactive; ? = inconclusive; · = not tested or not shown; + = active, no number; [ ] = another dose, or the depositor's remark. Most compounds without a hit are left out; they make up all but 1.2% or so of the library. Unless noted, the rule behind the calls is not given here.

SMILES	RGS8-Gao reg	RGS4-Gao reg	RGS7-Gao reg	Avidin bead fluor	RGS16-Gao	GSH fluor	RGS-Gao	Biotin-avidin	RGS8-Gao single	RGS7-Gao single	RGS16-Gao conf	RGS4-Gao single	RGS19-Gao single
CC1CCc2nc(NC(=O)CN3CCN(c4ccccc4)CC3)sc2C1 (stereo not drawn)	104	104	103	17	105	11	·	·	·	·	·	·	·
COc1ccc(NS(=O)(=O)c2cc([N+](=O)[O-])ccc2N/N=C\c2c(C)[nH]c3ccccc23)cc1	110	151*[activator]	136	51*	145	19	·	0	101	159*[activator]	117	128*[activator]	199*[activator]
COc1ccc(N=Cc2cc3c(cc2O)OC(N)=C(C#N)C3c2ccccc2)cc1 (stereo not drawn)	102	102	101	14	103	12	·	·	·	·	·	·	·
Cc1ccc(S(=O)(=O)N(C)C)cc1NC(=O)c1ccncc1	99	103	102	11	101	15	·	·	·	·	·	·	·
CC1=CC2=NC(=O)/C(=C\c3cccn3CCOc3cc(C)ccc3C)C(=N)N2O1	104	108	101	6	97	13	·	·	·	·	·	·	·
Cc1cccc(C(=O)NC2CC(C)(C)NC(C)(C)C2)c1	98	101	172*[activator]	82*	113	14	101*	1	92	93	92	92	84
COc1ccc(Br)cc1S(=O)(=O)n1ccnc1C	107	106	103	13	106	35	·	·	·	·	·	·	·
COc1ccc(C2=[N+](C)CCn3cccc32)c(OC)c1	124	160*[activator]	142	16	205*[activator]	10	·	0	109	119	117	115	111
CCn1c2ccccc2c2cc(NC(=O)CSc3nnnn3-c3ccccc3)ccc21	·	·	·	·	·	46	·	-3	102	100	100	99	86
O=C(C1CCN(S(=O)(=O)c2cccnc2)CC1)N1CCN(c2cccc(Cl)c2)CC1	27*	35*	11*	1	62	25	·	-1	99	99	101	99	95
O=C(O)CSc1nc2ccccc2o1	105	107	98	15	101	14	·	·	·	·	·	·	·
COc1ccccc1OCCCOc1ccc(C)cc1Br	106	102	102	3	114	16	·	·	·	·	·	·	·
CC(NC(=O)c1cncc(Br)c1)c1ccc(S(N)(=O)=O)cc1 (stereo not drawn)	104	105	99	8	102	71	·	·	·	·	·	·	·
CCCC(=O)OC(C(=O)Nc1cc(C(F)(F)F)ccc1Cl)c1ccccc1 (stereo not drawn)	122	107	107	15	241*[activator]	8	107*	0	104	103	101	102	97
CN(CC(=O)N1CCN(c2cccc(Cl)c2)CC1)S(=O)(=O)c1cccs1	131	177*[activator]	144	·	178*[activator]	32	·	-2	101	97	100	99	99
CCc1nnc(NC(=O)CC(=O)Nc2ccccc2C(=O)O)s1	·	·	·	·	·	45	·	0	98	98	100	99	88
CCC(C)N1C(=O)CN(C2CCCCCC2)C(=O)C1c1ccccc1F (stereo not drawn)	101	101	109	11	99	11	·	·	·	·	·	·	·
COc1cc2c(C)nc3c(c(C)nn3-c3ccccc3)c2cc1OC	92	98	85	5	109	16	·	·	·	·	·	·	·
CC1CCN(C(=O)c2ccc(N3C(=O)C4CCC(C)CC4C3=O)cc2)CC1 (stereo not drawn)	67	32*	?	1	45	·	·	0	101	106	102	102	96
COc1ccccc1NC(=O)CC(c1ccc(OC(C)C)cc1)c1ccccc1OC (stereo not drawn)	104	104	107	7	102	19	·	·	·	·	·	·	·
CC(=O)Nc1ccccc1NS(=O)(=O)c1ccccc1[N+](=O)[O-]	100	158*[activator]	401*[activator]	204*	123	10	·	3	104	102	100	103	106
COc1ccc(NC(C)=O)cc1NC(=O)CN1CCN(C(=O)c2ccco2)CC1	153*[activator]	130	123	2	i	32	130*	1	109	112	112	110	121
Cc1cccc(C)c1OCCN1C(=O)NC(C)(c2ccccc2)C1=O (stereo not drawn)	109	110	105	6	104	12	·	·	·	·	·	·	·
CCC1CCC2(CC1)NC(CO)(CO)CO2 (stereo not drawn)	145*[activator]	115	119	26	318	23	115*	0	107	106	109	106	100
Cc1ccc(SCCNC(=O)/C=C/c2ccc([N+](=O)[O-])cc2)cc1	135	113	112	17	280*[activator]	9	113*	-1	100	103	102	102	95
SMILES	RGS8-Gao reg	RGS4-Gao reg	RGS7-Gao reg	Avidin bead fluor	RGS16-Gao	GSH fluor	RGS-Gao	Biotin-avidin	RGS8-Gao single	RGS7-Gao single	RGS16-Gao conf	RGS4-Gao single	RGS19-Gao single
COCCNC(=O)/C(C#N)=C/c1ccc(-c2ccc(S(=O)(=O)N3CCOCC3)cc2)o1	74	79	84	5	-1.2*	6	79*	2	98	116	103	108	121
COc1ccccc1C(CC(=O)Nc1ccc(C)c(C)c1)c1ccc(OC(C)C)cc1 (stereo not drawn)	128	115	118	6	197*[activator]	17	115*	2	99	90	96	96	61
O=C(COC(=O)Cc1cccc(C(F)(F)F)c1)NC1CC1	12*	16*	12*	0	6.5*	14	·	0	105	104	106	105	116
COC(=O)c1cn(C(=O)/C=C/c2ccc(OC)c(OC)c2)c2ccccc12	99	97	?	9	97	14	·	·	·	·	·	·	·
CC(C)COc1ccc(/C(O)=C2/C(=O)C(=O)N(CCN(C)C)C2c2ccncc2)cc1 (stereo not drawn)	115	111	108	19	158	20	·	·	·	·	·	·	·
O=C1c2ccccc2NC(c2cccc(F)c2)N1Cc1ccco1 (stereo not drawn)	51*	43*	31*	1	53	19	·	-1	100	103	100	101	102
Cc1ccnc2nc(C(=O)OCC(=O)NC(=O)NCc3ccco3)nn12	98	95	?	10	94	17	·	·	·	·	·	·	·
